Tau ThT inhib – blocks human tau fibril formation measured by thioflavin T | 2.1% of 270,000 active | AID 1460 | P10636 | recombinant tau K18 P301L, heparin-induced fibrillization, ThT fluorescence | Potency, µM (doses to about 57.4 µM), without a hit: at the highest dose activity, negative = inhibition, actives largely listed as inhibitors; further: potency means the concentration at half of the fitted maximal effect; nearly all actives have a fitted effect of over 55% in size
Target sequence (P10636 561-689 P618L limits assumed): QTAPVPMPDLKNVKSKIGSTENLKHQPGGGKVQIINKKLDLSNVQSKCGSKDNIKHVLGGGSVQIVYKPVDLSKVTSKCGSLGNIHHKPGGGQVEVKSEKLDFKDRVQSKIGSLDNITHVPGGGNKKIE
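Heparin-induced (20 uM) aggregation of recombinant human K18 P301L tau, 15 uM unlabeled with 0.24 uM labeled, pH 7 acetate buffer, 6 hr at 37 C with compound. Fibrils quantified by 30 uM ThT fluorescence after 1 hr ambient incubation.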
FBPA coupling cs – coupling enzyme interference in Giardia aldolase counter-screen | coupling enzyme system counterscreen, AmpLite Red fluorescence | activity change, negative = inhibition, % at 58.2 µM, hits read low | 0.67% of 290,000 active | AID 2472; in the data active means activity change below about -30%
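Compounds tested against the coupling enzymes alone at 57.5 uM final; readout was AmpLite Red fluorescence (525/598 nm) after 20 min at RT.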
Tau fluor counter – counter-screen for tau fibril formation inhibitors. tau K18 P301L (four-repeat tau fragment) Alexa594 fluorescence, heparin fibrillization. Potency, µM (titrated, usually from 57.7 µM), for inactives: top-dose activity change, negative = decrease. 0.93% of 280,000 active; further: potency means the concentration at half of the fitted maximal effect; nearly all actives have a fitted effect of over 55% in size
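Human K18 P301L tau (15 uM unlabeled plus 0.24 uM Alexa 594-labeled, final) in 100 mM sodium acetate pH 7 was mixed with compound and 20 uM heparin and incubated 6 hr at 37 C.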
Sfp PPTase inh – Sfp phosphopantetheinyl transferase inhibition. Q9F4F7. Biochemical Sfp PPTase activity, qHTS. Potency, µM, for inactives: largest response in the series, negative = inhibition, actives largely listed as inhibitors. 3.5% of 310,000 active. AID 1490;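 further: the enzyme is Sfp with the accession as filed and its product quenches rhodamine fluorescence; potency means the concentration at half of the fitted maximal effect; 0% = enzyme reaction without inhibitor and -100% = no enzyme wells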
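After 15 min at room temperature with compound, 15 nM Sfp received 5 uM rhodamine-CoA plus 12.5 uM BHQ-2-ybbR (50 mM Hepes pH 7.6, 10 mM MgCl2). Rate came from the fluorescence difference over 30 min, ex 525/em 598 nm.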
Tau FP inhib – blocks human tau fibril formation measured by polarization; P10636; K18 P301L tau heparin fibrillization, Alexa594 FP, 6 h; Potency, µM (top dose mostly 57.7 µM), inactives show top-dose activity, negative = inhibition, usual class: inhibitors; 0.39% of 280,000 active; further: potency means the concentration at half of the fitted maximal effect; nearly all actives have a fitted effect of over 55% in size
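Steps: dispense K18 P301L tau (15 uM plus 0.24 uM Alexa 594 tracer, final) in pH 7 sodium acetate; add compound; add heparin (20 uM final); incubate 6 hr, 37 C; add ThT (30 uM final); after 1 hr ambient, read FP.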
* = called active by the depositor; i = inactive; u = inconclusive; x = no result given; [ ] = another dose, or the depositor's remark. Only some compounds are listed: those with a hit (about 5.2% of all), similar ones and a draw of the others. Unless noted, the call rests on the fitted dose curve; in most records, active means well fitted curve in the direction sought with a large enough effect; inconclusive means small, poorly fitted or top-dose-only effect, or another doubt; inactive means no such curve, though single readings can be large; an effect the other way counts as inactive or inconclusive. Unless noted, on the % scale 0 is the no-effect control and ±100 the full control effect.

SMILES	Tau ThT inhib	FBPA coupling cs	Tau fluor counter	Sfp PPTase inh	Tau FP inhib
c1ccc(Nc2cc(-c3ccoc3)ncn2)cc1	x	0	x	32µM*	x
CCOc1cc(/C=C2\C(=O)ON=C2C)ccc1OCc1ccccc1	u	2	-9%	22µM*	-7%
O=C(CSc1nnc(NC(=O)C2CC(=O)N(c3ccccc3)C2)s1)NCc1ccco1 (stereo not drawn)	x	0	x	-21%	x
CC(C)C[C@H](NC(=O)CNC(=O)[C@@H]1CCCN1C(=O)[C@H](CCCNC(=N)N)NC(=O)[C@H](CC(=O)O)NC(=O)[C@@H](NC(=O)[C@H](CC(N)=O)NC(=O)[C@@H](NC(=O)[C@H](CC(=O)O)NC(=O)CNC(=O)[C@@H](NC(=O)[C@@H](NC(=O)[C@H](C)NC(=O)[C@@H](N)CCC(N)=O)[C@@H](C)O)C(C)C)C(C)C)[C@@H](C)O)C(=O)N[C@@H](CC(C)C)C(=O)N[C@@H](CC(=O)O)C(=O)N[C@@H](CC(C)C)C(=O)N[C@@H](CCCCN)C(=O)O	x	1	x	2%	x
CSc1cccc(NC(=O)N2CCN(c3cc(-c4noc(C)n4)ccc3C)CC2)c1	8%	x	-25%	x	u
COc1ccc(C)cc1NC(=O)CSc1nnc(-c2ccco2)n1N	2%	6	4%	8%	1%
O=C(CCC1N=C2c3ccccc3N=C(SCc3ccc(Cl)cc3)N2C1=O)N1CCN(c2ccccc2)CC1 (stereo not drawn)	u	x	-10%	x	-6%
Cc1cc(N=NC(=O)c2ccccc2O)c2ccccc2c1O	14µM*	-11	u	-8%	u
O=c1cc(-c2ccc(O)cc2)oc2cc(OC3OC(CO)C(O)C(O)C3O)c(C3OC(CO)C(O)C(O)C3O)c(O)c12 (stereo not drawn)	x	2	x	-5%	x
COc1ccc(CNc2ccc(C(=O)O)cc2)cc1	-7%	10	-7%	6%	-8%
COC(=O)N1CCc2cc(OC)c(OC)cc2C1Cc1ccc(OC)cc1 (stereo not drawn)	-3%[11.5 µM]	1	-4%[11.6 µM]	20%	0%[11.6 µM]
COc1cccc(/C=C/C(=O)OCC(=O)c2c[nH]c3ccccc23)c1OC	-8%	-1	u	6%	u
CC(=O)Nc1ccc(NC(=O)Nc2sc3nc4n(c(=O)c3c2C)CCC(C)CC4)cc1 (stereo not drawn)	u	x	u	x	-4%
COc1ccc2c(c1)O/C(=C\c1ccco1)C2=O	x	-2	-14%	4.5µM*	-1%
O=C(CSc1ccc(-c2ccco2)nn1)Nc1ccc(F)cc1F	x	x	x	50µM*	x
Clc1cnc(N/N=C/c2ccco2)c(Cl)c1	-1%	-10	-3%	79µM*	3%
CN1C=CC=C/C1=C1\SC(=S)N(CC(=O)O)C1=O	u	0	-4%	45µM*	-10%
Cn1c(=O)n(Cc2ccccc2Cl)c(=O)c2c1[nH]c(=S)n2C	x	1	x	50µM*	x
COc1ccc(CNC(=S)Nc2ccc(S(N)(=O)=O)cc2)cc1	-6%	-1	-2%	50µM*	-3%
CCOc1ccc(NC(=O)CSc2nnc(CC)c(CC)n2)cc1	-9%	x	-4%	x	7%
O=C(NCC1CC1)[C@H]1C[C@@H]1[C@H](NP(=O)(c1ccccc1)c1ccccc1)c1ccccc1	-11%	4	-12%	12%	7%
CC[n+]1ccccc1/C=C1\Sc2ccc(C)cc2N1C	x	1	x	-9%	x
COc1ccc(NC(=O)C2CCCN(S(=O)(=O)c3ccc4c(c3)CCCC(=O)N4)C2)cc1OC (stereo not drawn)	-7%	x	-17%	x	1%
N[C@H](C(=O)O)C1C(C(=O)O)C1C(=O)O (stereo partly drawn)	8%	x	3%	50µM*	-1%
CCc1cccc(C)c1NC(=O)CSc1nc(C)cc(C)c1C(=O)Nc1ccccc1	-3%	x	-9%	x	-2%
SMILES	Tau ThT inhib	FBPA coupling cs	Tau fluor counter	Sfp PPTase inh	Tau FP inhib
CCCCN(CC)CCOc1cccc2ccccc12	-7%	x	-14%	u	-6%
CN(C)c1ccc(/C=C/c2ccc3c4ccccc4ccc3[n+]2-c2ccccc2)cc1	2µM*	-2	0.79µM*[fluorescent]	14µM*	u
CC1=C(C(=O)Nc2ccccc2)C(c2cccc(O)c2)n2nc(-c3ccccc3Cl)nc2N1 (stereo not drawn)	-1%	x	-29%	x	u
COC(=O)CC1Oc2cc3oc4c5ccccc5oc(=O)c4c3cc2O1 (stereo not drawn)	u	3	-13%	5%	-17%
CCCC(C)c1nnc(NC(=O)C2CCCO2)s1 (stereo not drawn)	u	0	15%	13µM*	4%
CC(=O)N[C@@H]1C(O[C@H]2O[C@H](C(=O)O)C(O)[C@H](O)[C@H]2O)[C@H](O)[C@@H](CO)O[C@H]1O[C@@H]1C(C(=O)O)O[C@@H](O[C@H]2[C@H](O)[C@@H](CO)OC(O)[C@@H]2NC(C)=O)[C@H](O)[C@H]1O (stereo partly drawn)	x	x	x	26%	x
O=C(NC1CCSc2ccccc21)c1ccc(F)c(S(=O)(=O)N2CCOCC2)c1 (stereo not drawn)	x	x	x	50µM*	x
COc1ccc(C(=O)OCC(=O)c2ccc(C3CCCCC3)cc2)cc1	-21%	1	-21%	-4%	u
Clc1ccc(-c2csc(N/N=C/c3ccco3)n2)cc1	14µM*	-1	13µM*[quencher]	u	-4%
CC[C@H](C)[C@H](NC(=O)[C@H](CCC(=O)O)NC(=O)CNC(=O)[C@H](CCCCN)NC(=O)[C@H](CCC(=O)O)NC(=O)[C@H](CCSC)NC(=O)[C@H](CCSC)NC(=O)[C@H](CCSC)NC(=O)[C@H](CCC(=O)O)NC(=O)CNC(=O)[C@H](CO)NC(=O)[C@H](CO)NC(=O)[C@H](CO)NC(=O)[C@@H](N)CC(N)=O)C(=O)N[C@@H](CCCCN)C(=O)O	x	0	x	0%	x
CCCSCCCNC(=O)C1CCCN(c2nn3cc(-c4ccc(OC)cc4)nc3s2)C1 (stereo not drawn)	u	x	u	x	15%
Cc1cccc(OCCC(=O)NCC(=O)Nc2cccc(C)c2C)c1	1%	-35*	0%	17%	6%
Cc1ccc(-c2noc(-c3cccnc3NCc3ccco3)n2)cc1	8%	x	-21%	x	u
CN(C)Cc1nc(-c2cn(C)c3ccccc23)no1	10%	x	3%	-18%	-11%
O=C(Nc1nc(-c2cccs2)c(-c2ccccc2)s1)c1ccco1	-20%	1	u	u	u
CN1CCN(CCCNCc2cn(CCC#N)c3ccccc23)CC1	x	-2	x	56µM*	x
Cc1c(Nc2cc(Cl)c3nonc3c2[N+](=O)[O-])c(=O)n(-c2ccccc2)n1C	4µM*	-6	10µM*[quencher]	u	u
CCOC(=O)CCSc1nc(-c2ccc3c(c2)OCO3)cc(C(F)(F)F)c1C#N	-8%	-11	-8%	9%	1%
Cc1ccc(/C=C/C(=O)Nc2ccc(N(C)C)cc2)o1	8.9µM*	-5	-26%	-26%	3%
CC(N=Cc1cccc(O)c1O)c1ccccc1 (stereo not drawn)	5µM*	-39*	u	u	u
Cc1cc(/C=C2\C(=N)N3N=C(c4ccco4)SC3=NC2=O)c(C)n1Cc1ccccc1	13µM*	-1	u	u	-7%
C[C@@H]1CCN(C(=O)[C@H](CCCNC(=N)N)NS(=O)(=O)c2cccc3c2NC[C@H](C)C3)[C@@H](C(=O)O)C1	x	x	x	6%	x
CCc1cccc(C)c1NC(=O)c1cccc(N(C)C)c1	u	-1	-12%	56µM*	-5%
CCN1C=C(Cc2cccs2)C2=C(C1)C(c1cccs1)C(C#N)=C(N)O2 (stereo not drawn)	22µM*	-3	-23%	-7%	-9%
Cc1ccsc1C1C(C#N)=C(N)N(N(C)C)C2=C1C(=O)CCC2 (stereo not drawn)	-1%	-44*	-4%	u	-6%
O=C(/C=C/c1ccco1)Nc1ccc(C(=O)N2CCOCC2)cc1	-12%	2	0%	-52%	-5%
Cc1ccc(NC(=S)Nc2ccc3cn[nH]c3c2)cc1	u	-8	-17%	-7%	u

Screening data (PubChem BioAssay)
